The whole screen tested about 16,000 compounds, of which about 5,700 (36%) were called active. About 24% were inconclusive and are not listed. The call rests on the fitted dose curve; in most records, active means well fitted curve in the direction sought with a large enough effect; inconclusive means small, poorly fitted or top-dose-only effect, or effect the other way; inactive means no such curve, though single readings can be large or run the other way. Some of the results follow.
On the % scale 0 is the no-effect control and ±100 the full control effect.

This experiment deals with Cytochrome P450 1A2 (Homo sapiens) (UniProt P05177). Kind of experiment: Cytochrome panel assay with activity outcomes. The following applies: recombinant CYP, pro-luciferin dealkylation, luminescence, p450-cyp1a2; series mostly up to 57.1 µM; activity, negative = inhibition: at the top concentration.
Sequence of Cytochrome P450 1A2 (Homo sapiens) (P05177 whole entry, looked up): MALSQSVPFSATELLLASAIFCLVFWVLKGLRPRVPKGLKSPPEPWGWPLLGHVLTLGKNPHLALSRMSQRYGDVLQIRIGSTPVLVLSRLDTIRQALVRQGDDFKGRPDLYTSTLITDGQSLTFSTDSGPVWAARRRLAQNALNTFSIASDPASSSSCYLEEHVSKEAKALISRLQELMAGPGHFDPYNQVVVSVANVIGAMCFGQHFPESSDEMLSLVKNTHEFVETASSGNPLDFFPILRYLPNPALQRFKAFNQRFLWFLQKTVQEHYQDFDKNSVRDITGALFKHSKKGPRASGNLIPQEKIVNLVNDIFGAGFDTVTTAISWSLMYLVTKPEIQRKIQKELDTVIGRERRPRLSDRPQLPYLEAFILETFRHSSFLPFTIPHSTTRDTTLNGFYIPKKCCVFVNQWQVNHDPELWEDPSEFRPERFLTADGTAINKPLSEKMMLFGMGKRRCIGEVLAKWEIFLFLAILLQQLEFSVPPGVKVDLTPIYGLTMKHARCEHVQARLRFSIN
Regarding `COc1ccc(NC(=O)N2CC3(CCN(C(=O)c4ccc(OC)cc4)CC3)C2)cc1`, the “activity, negative = inhibition” value was -21.6% (inactive).

`COc1cc2c3cc1Oc1c(OC)c(OC)cc4c1[C@@H](Cc1ccc(O)c(c1)Oc1ccc(cc1)C[C@@H]3N(C)CC2)CN(C)C4`: the activity, negative = inhibition was -11.1% [at 11.4 µM] (inactive).

As for `C[N+]1(CCOc2ccc([N+](=O)[O-])cc2)CCOCC1`, the “activity, negative = inhibition” value was -1.1% (inactive).

As to `Cc1ccc2c(CC(=O)OCc3cc(=O)n4c(n3)sc3ccccc34)coc2c1`, the AC50 is 8910 nM (active). In the case of `CC(=O)Nc1ccc(S(=O)(=O)NCC2CCC(C(=O)N3CCN(c4ccccn4)CC3)CC2)cc1` (stereo not drawn), the “activity, negative = inhibition” value is -14.1% (inactive).

As to `COc1cc(=O)n2c(n1)SCCC2`, the “activity, negative = inhibition” value is -1.28% (inactive).

On to `CCOC(=O)C[n+]1c(C)sc2ccc(OC)cc21`, for which the AC50 is 14100 nM (active).

Regarding `CCC(Sc1ncccc1C(=O)O)C(=O)N1CCOCC1` (stereo not drawn), the “activity, negative = inhibition” value was 15.3% (inactive).

For orientation: AC50 means the concentration at which the activity in the assay is half-maximal.

With `O=C(O)C/C(=C\c1ccco1)C(=O)O`, the activity, negative = inhibition was -11.8% [at 2.29 µM] (inactive).

Regarding `CC(=O)N=c1sccn1CC(=O)c1ccc([N+](=O)[O-])cc1`, the AC50 was 22400 nM (active).

As to `O=C(c1ccco1)N1CCN(c2cc(=O)n(C3CCCCC3)c(=O)[nH]2)CC1`, the “activity, negative = inhibition” value is 1.95% (inactive).

In the case of `COC(Cn1c(C)c(C(C)=O)c(C(C)=O)c1C)OC`, the “activity, negative = inhibition” value was -7.78% (inactive).

For `CCn1ccc(C(=O)NC2C(=O)N3C(C(=O)O)=C(C)CSC23)n1` (stereo not drawn), the “activity, negative = inhibition” value is 10% (inactive).

As for `Cc1ccccc1OCCCN1CCCC1`, the “activity, negative = inhibition” value is -22.4% (inactive).

Turning to `S=C(NCc1ccccn1)Nc1cccc(Cl)c1`, the half-maximal activity concentration (AC50) is 2820 nM (active).

With `N=C(N)SCCc1ccc(CCSC(=N)N)cc1`, the “activity, negative = inhibition” value is -3.85% (inactive).

As for `N#Cc1ccc(CN2CCCC3(CCN(C(=O)c4cccc(F)c4)CC3)C2)cc1`, the “activity, negative = inhibition” value was 1.62% (inactive).

Consider `C[N+](C)(C)CC[N+]1(C)Cc2c(Cl)c(Cl)c(Cl)c(Cl)c2C1`, for which the “activity, negative = inhibition” value is -15.9% (inactive).

On to `Fc1ccc2nc3[nH]c4ccccc4c3nc2c1`, for which the concentration at half-maximal activity (AC50) was 1000 nM (active).

On to `O=C(Nc1cccc(F)c1)N1CCCC2(CCN(C(=O)c3cnccn3)CC2)C1`, for which the “activity, negative = inhibition” value was -22.5% (inactive).

For `O=C(O)c1nnsc1COCc1ccccc1`, the activity, negative = inhibition is -12.2% [at 11.4 µM] (inactive).

Take `CNc1nc(-c2ccccc2C)nc2ccccc12`: the concentration at half-maximal activity (AC50) is 501 nM (active).

As to `O=C(Nc1ccccc1)N1CCCC2(CCN(C(=O)c3cnccn3)CC2)C1`, the “activity, negative = inhibition” value is 3.93% (inactive).

In the case of `O=c1nc(-c2ccccc2)n(-c2ccccc2)c2ncccc12`, the “activity, negative = inhibition” value is -20.5% (inactive).

In the case of `COc1cccc(C=NC=Nc2cccc(OC)c2)c1`, the AC50 is 1000 nM (active).

For `O=C(c1cc(O)c(O)c([N+](=O)[O-])c1)c1ccccc1F`, the “activity, negative = inhibition” value is -20.4% (inactive).

For the compound `Cc1ccc(Sc2nc(C)cc(C)c2S(C)(=O)=O)cc1`, the AC50 is 10000 nM (active).

Turning to `Cc1cccc(N/C(N)=N/c2nc(C)cc(C)n2)c1`, the AC50 is 12600 nM (active).

These data come from PubChem BioAssay AID1851 (National Center for Advancing Translational Sciences (NCATS), 2009).
